# Data taken from article PMC4336329 (PLoS ONE, 2015).
# In all, about 310,000 compounds went through this assay and about 14,000 (4.5%) showed an effect of 50% or more. Effects have a minus sign here. This is one part of a sample in which strong results are shown more often than they occur.
# Molecular target: human ether-à-go-go-related gene (hERG) potassium channel (human, UniProt Q12809)
# Test: primary screen, population patch clamp on CHO cells stably expressing hERG; higher = less effect of the substance
# 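Note: peak tail current of the secondary pulse compared with the same well before compound.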
# Sequence of human ether-à-go-go-related gene (hERG) potassium channel (Q12809 whole entry, looked up): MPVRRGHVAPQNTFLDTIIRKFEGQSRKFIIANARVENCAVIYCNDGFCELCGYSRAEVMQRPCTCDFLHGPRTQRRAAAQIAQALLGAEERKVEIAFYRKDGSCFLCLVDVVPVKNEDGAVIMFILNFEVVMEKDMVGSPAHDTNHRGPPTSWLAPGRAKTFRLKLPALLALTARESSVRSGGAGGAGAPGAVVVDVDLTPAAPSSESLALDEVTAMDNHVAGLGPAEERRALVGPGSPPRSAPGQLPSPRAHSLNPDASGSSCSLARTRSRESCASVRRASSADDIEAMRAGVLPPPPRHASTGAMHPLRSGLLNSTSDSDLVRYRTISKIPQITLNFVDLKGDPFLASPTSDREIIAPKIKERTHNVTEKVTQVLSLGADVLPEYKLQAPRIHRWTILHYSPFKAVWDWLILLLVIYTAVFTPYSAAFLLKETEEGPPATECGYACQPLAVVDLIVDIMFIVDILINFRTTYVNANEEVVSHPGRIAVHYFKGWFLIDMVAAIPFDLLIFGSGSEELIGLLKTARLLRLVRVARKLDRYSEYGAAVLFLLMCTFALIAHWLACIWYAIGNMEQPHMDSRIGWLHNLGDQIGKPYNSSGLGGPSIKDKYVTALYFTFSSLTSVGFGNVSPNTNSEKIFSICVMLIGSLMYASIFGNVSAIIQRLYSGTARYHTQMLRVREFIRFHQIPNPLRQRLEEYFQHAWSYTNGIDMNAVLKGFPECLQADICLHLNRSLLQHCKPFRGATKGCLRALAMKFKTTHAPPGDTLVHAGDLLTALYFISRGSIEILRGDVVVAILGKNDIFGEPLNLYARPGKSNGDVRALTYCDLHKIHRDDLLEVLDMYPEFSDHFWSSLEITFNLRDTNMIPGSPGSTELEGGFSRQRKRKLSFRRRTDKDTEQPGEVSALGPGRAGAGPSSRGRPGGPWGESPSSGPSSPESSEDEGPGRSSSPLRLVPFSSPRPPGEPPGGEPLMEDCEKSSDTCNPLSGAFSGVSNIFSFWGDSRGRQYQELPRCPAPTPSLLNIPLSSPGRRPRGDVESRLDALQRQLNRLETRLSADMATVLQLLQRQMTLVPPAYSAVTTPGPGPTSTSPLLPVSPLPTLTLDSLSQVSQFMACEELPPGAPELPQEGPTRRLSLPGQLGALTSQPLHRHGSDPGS
row,Structure (SMILES),"hERG current change (%, negative = inhibition) at 10uM [%]"
1,O=C1CC(N(O)c2ccccc2)C(=O)N1c1cc(Cl)cc(Cl)c1 (stereo not drawn),16.2
2,CN(C)C(CNc1ncnc2sc3c(c12)CCCCC3)c1ccco1 (stereo not drawn),-35.4
3,CCOC(=O)c1ccc(-c2c(-c3ccccc3OC)sc3cc4c(cc23)OCO4)cc1F,12.5
4,CC12CCC(C(=O)N(c3cccc(Cl)c3)C1=O)C2(C)C (stereo not drawn),-4.23
5,CC1=C(c2ccccc2)[N+](=O)C2(CCCCC2)N1[O-],-4.49
6,Cc1cccc(CCNC(=O)COc2cc(=O)n(C)c3ccccc23)c1,-17.6
7,C=CCn1c(SCC(=O)NCC(c2ccccc2)N(C)C)nnc1C1CCCCC1 (stereo not drawn),8.62
8,CC(C)N(N=Nc1ccc([N+](=O)[O-])cc1)C(C)C,8.18
9,COc1ccc(-c2csc3ncnc(N4CCN(c5ccccc5)CC4)c23)cc1,12.3
10,OC(CCN1CCOCC1)c1ccccc1 (stereo not drawn),4.54
11,CCOC(=O)Cc1csc(NS(=O)(=O)c2ccc([N+](=O)[O-])cc2)n1,7.89
12,COc1ccc(C(=O)NCCc2nc3cc([N+](=O)[O-])ccc3n2C)cc1,-39.9
13,O=C(OCC(=O)N1CCc2ccccc2C1)c1ccc(OC(F)F)cc1,-80.2
14,COC(=O)CSc1nnc(COc2ccc([N+](=O)[O-])cc2)n1C,-47.6
15,CC1CCCCN1CC(O)COCCC12CC3CC(CC(C3)C1)C2.Cl (stereo not drawn),-63.6
16,CC(C)(CN1CCCC1)NS(=O)(=O)c1ccc(Cl)cc1,29.6
17,OC(CNCc1ccccc1)COc1ccccc1 (stereo not drawn),-11.9
18,CCOc1ccc2nc(SCC(=O)N3CCN(C(=O)c4ccco4)CC3)sc2c1,-66.2
19,CN(C)CCn1c(=O)n(-c2cccc(Cl)c2)c(=O)c2c3c(sc21)CCCCC3,-20.7
20,COc1ccc(C2NC(=O)C(C#N)=C(S)N2c2ccc(C)cc2)cc1OC (stereo not drawn),18.2
21,O=C(/C=C/c1ccccc1[N+](=O)[O-])N1CCOCC1,15.5
22,COC(=O)c1ccccc1NC(=O)CN1CCCCCC1,8

row,Structure (SMILES),"hERG current change (%, negative = inhibition) at 10uM [%]"
1,C=CCn1c(SCC(=O)OCC)nc2cc(C(=O)NCc3ccco3)ccc2c1=O,-17.6
2,CS(=O)(=O)N1CCN(c2nc(-c3ccc(F)cc3)cs2)CC1,-77.2
3,CC(CN1CCCC1)OC(=O)C(c1ccccc1)c1ccccc1.Cl (stereo not drawn),-42.2
4,COc1ccccc1N1CCN(C(=O)c2cccc(S(=O)(=O)N3CCCCCC3)c2)CC1,-77
5,CN(CC(=O)Nc1ccc(Cl)c(C(F)(F)F)c1)C(=O)CCN1C(=O)C2CCCCC2C1=O (stereo not drawn),-50.2
6,Cc1cccc(N2C(=O)CC(N3CCN(Cc4ccc5c(c4)OCO5)CC3)C2=O)c1 (stereo not drawn),-19.1
7,Cn1c(=O)c2nc(NCc3ccccc3)cnc2n(C)c1=O,-1.44
8,Cc1ccc(/C=C/C(=O)N2CCCN(C(=O)/C=C/c3ccc(C)cc3)CC2)cc1,-74.8
9,COc1ccc(N2CCN(C(=O)COc3ccc4c(C)cc(=O)oc4c3)CC2)cc1,-16.5
10,Cn1c(CN2CCN(C(=O)c3ccccc3Cl)CC2)nc2cc([N+](=O)[O-])ccc21,-70.7
11,CC(OC(=O)c1ccc(F)c(S(=O)(=O)N2CCOCC2)c1)C(=O)NCC1CCCCC1 (stereo not drawn),1.84
12,CN(C)C1=NC[C@H](Cc2ccccc2)N1CCCC1CCCC1,-71.2
13,COc1ccc(S(=O)(=O)N2CCOCC2)cc1NC(=O)CCc1nc2ccccc2c(=O)[nH]1,21.5
14,COc1cccc(N2CCN(C(=O)c3ccc(=O)oc3)CC2C)c1 (stereo not drawn),-59.7
15,Cc1nc2sc3c(=O)[nH]nnc3c2c(C)c1Br,15.5
16,O=c1c2ccccc2[nH]c(=S)n1CCCN1CCC(Cc2ccccc2)CC1,-73.6
17,COc1ccc(NC(=O)c2ccco2)c(OC)c1,16.9
18,Cc1ccc(S(=O)(=O)N2CCCC(C(=O)N(Cc3cccs3)C3CC3)C2)cc1 (stereo not drawn),-67.7
19,CCCc1cc(=O)[nH]c(SCC(=O)N(CC)C2CCS(=O)(=O)C2)n1 (stereo not drawn),13.2
20,CC(Cc1ccccc1)NC(=O)c1cc([N+](=O)[O-])ccc1Cl (stereo not drawn),-4.69
21,Cc1cc(C)c(N=C2SCC(=O)N2Cc2ccco2)c(C)c1,-14
22,COC(=O)c1nc(N)sc1-c1ccc(OC)cc1,10.3

row,Structure (SMILES),"hERG current change (%, negative = inhibition) at 10uM [%]"
1,O=C(Cn1nc(C(=O)O)c2ccccc2c1=O)Nc1ccc(F)cc1,8.44
2,COc1ccc(S(=O)(=O)N2CCN(C(=O)c3c(C)nn(-c4ccccc4)c3Cl)CC2)cc1,-19.4
3,Cc1cc(C(=O)NC2CC(C)(C)Cc3c2cnn3-c2cccc(F)c2)n(C)n1 (stereo not drawn),-32.6
4,C=CCn1c(SCc2ccc(C(=O)Nc3ccccc3)cc2)nnc1-c1ccccc1,-5.06
5,CCOc1cc(CN2CCCC(C(=O)c3cccc(C(F)(F)F)c3)C2)ccc1O (stereo not drawn),-61.2
6,CCc1ccc(NC(=O)CSc2nc3ccccc3c(=O)n2CCCC(=O)N2CCCC2)cc1,-27.9
7,Cc1ccc2c(c1)C1CN(C)CCC1N2S(=O)(=O)c1ccc(Oc2ccc([N+](=O)[O-])cc2)cc1 (stereo not drawn),-21.3
8,CC1CCCCN1C(=S)Nc1ccc(OC(F)F)cc1 (stereo not drawn),-40.1
9,CC(C)[C@H](NC(=O)N1c2ccccc2NC(=O)[C@@H]1C(C)C)C(=O)N[C@@H](Cc1c[nH]c2ccccc12)C(=O)O,3.11
10,CCCNCc1cc(OC)c(OCc2ccccc2)cc1Br.Cl,-28.2
11,Cc1nc2cc(NS(=O)(=O)c3ccccc3)ccc2n1C,9.21
12,O=C(NNC(=O)C1CC1)Nc1ccc(Cl)cc1,6.38
13,CC(C)OCC(O)CN1CCNCC1.Cl (stereo not drawn),11.6
14,CCN(Cc1nc2ccccc2c(=O)[nH]1)Cc1nc2cc(OC)c(OC)cc2c(=O)[nH]1,14.9
15,COc1ccc(C(=O)N/C(=C/c2ccco2)C(=O)NCc2ccco2)cc1,-30.1
16,COCCCn1c(N)c(C(=O)NCc2ccco2)c2nc3ccccc3nc21,4.53
17,S=C(NC1CCCC1)N1CCN(c2ncccn2)CC1,-19.3
18,Cc1nonc1OCCN1CCN(c2ccccc2[N+](=O)[O-])CC1.Cl,-37.2
19,COc1ccccc1NC(=O)N(CCN1CCOCC1)Cc1cc2cc(C)cc(C)c2[nH]c1=O,-33.2
20,O=C(CSCc1ccc([N+](=O)[O-])cc1)Nc1ccccc1C(=O)O,24.7
21,C=CCOCCN(CC)CC,-21.3
22,O=C(CN1C(=O)NC(c2ccccc2)(c2ccccc2)C1=O)NC1CCS(=O)(=O)C1 (stereo not drawn),5.23

row,Structure (SMILES),"hERG current change (%, negative = inhibition) at 10uM [%]"
1,COc1cccc(NC(=O)Cn2c(-c3cncs3)nc3ccccc32)c1,-23.9
2,Cc1sc2ncnc(N3CCN(Cc4ccccc4)CC3)c2c1-c1ccccc1,-34.8
3,COc1ccc2[nH]c(=O)c(CN(CCCN3CCOCC3)C(=O)NCc3ccccc3)cc2c1,8.39
4,O=C1CCCN1c1cc(Cl)ccc1Cl,2.17
5,COc1ccc(C2C(=O)N(C3CCCCC3)CC(=O)N2C2CCCCC2)cc1 (stereo not drawn),-51.7
6,CCCn1c(SCc2cc(=O)[nH]c3ccccc23)nc2c1c(=O)n(C)c(=O)n2C,-7.61
7,O=C(Nc1ccc(OC(F)(F)F)cc1)N1CCN(c2ccnc3cc(Cl)ccc23)CC1,-72.1
8,CC(C)c1ccc(C(=O)N2CCCN(C(=O)c3ccc(C(C)C)cc3)CC2)cc1,-32.9
9,Cn1cc(-c2nnnn2-c2ccccc2)c(=O)c2ccccc21,-8.94
10,Cc1cc(C(=O)C(C)Sc2cccc[n+]2[O-])c(C)n1-c1ccc(Cl)cc1 (stereo not drawn),-12.8
11,Cc1oc2c(c1C(=O)NCc1cccnc1)C(=O)c1ccccc1C2=O,-47
12,CC(C)(C)OC(=O)NCCCCCc1nnc(SCC(=O)Nc2cccc(Cl)c2)o1,-50.7
13,COc1cc2ncc(S(=O)(=O)c3ccccc3)c(N3CCCC(C)C3)c2cc1OC (stereo not drawn),-7.67
14,Cc1nonc1NC(=O)CSc1nc2ccc(Cl)cc2[nH]1,3.09
15,CCN(C(=O)CSc1nc(N)cc(=O)[nH]1)c1c(N)n(Cc2ccccc2)c(=O)[nH]c1=O,2.41
16,COc1cccc(C2CCCCN2Cc2nc(-c3ccc(C)o3)oc2C)c1 (stereo not drawn),-12.5
17,CCOc1ccc(S(=O)(=O)NCc2ccccc2)cc1C(N)=O,18.9
18,CCOC(=O)N1CCN(Cc2nc3cc(NC(=O)CC(C)C)ccc3n2CC)CC1,-8.18
19,Cc1[nH]n(-c2ccccc2)c(=O)c1C=NCC1CCCO1 (stereo not drawn),13.8
20,COc1ccc(S(=O)(=O)CCC(=O)N2CCN(c3ccc(F)cc3)CC2)cc1,-59.7
21,COC(=O)c1nn(-c2ccc(OC)cc2)c(=O)cc1O,16.9
